This is a sample that favours compounds with a hit; in the whole collection about 0.43% have one here.
GLA spleen mod = inhibitors or activators of human alpha-galactosidase in spleen homogenate. P06280. human spleen homogenate, 4MU-alpha-Gal fluorescence, 40 min. Potency, µM (top dose mostly 80 µM), without a hit: top-dose activity change, negative = inhibition, actives largely listed as inhibitors. actives 0.008% (n = 240,000). AID 2107;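 also: potency is read from the fitted curve at half-maximal effect; 0% = enzyme with vehicle and -100% = no enzyme basal signal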
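qHTS titration in buffer at pH 5.0. Alpha-galactosidase activity in spleen homogenate was measured via 4-methylumbelliferone release from 1 mM fluorogenic substrate after 40 min at 37C and a pH 10 stop. AC50 came from Hill fits of control-normalized data.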
GAA glycogen mod = inhibitors or activators of human alpha-glucosidase glycogen cleavage; P10253; recombinant GAA, glycogen substrate, Amplex Red glucose oxidase fluorescence; Potency, µM (top dose mostly 76.4 µM), inactives show at the highest dose activity change, negative = inhibition, usual class: inhibitors; actives 0.38% (n = 300,000);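 also: potency is read from the fitted curve at half-maximal effect; 0% = full enzyme reaction and -100% = no-enzyme basal signal; the screen sought inhibitors and activators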
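Recombinant human enzyme (4 nM); glycogen substrate; 37 C, 40 min, pH 5.0. Readout: coupled glucose oxidase/Amplex Red fluorescence.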
N370S GC mod = inhibits or activates N370S mutant glucocerebrosidase; P04062; N370S GC spleen homogenate, 4MU-glucoside fluorescence; Potency, µM (titrated, usually from 59.4 µM), without a hit: at the top dose activity change, negative = inhibition, usual class: inhibitors; actives 0.092% (n = 330,000);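 also: potency is read from the fitted curve at half-maximal effect; 0% = full enzyme activity and -100% = no enzyme basal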
GAA inhib = inhibitors of human lysosomal alpha-glucosidase; purified human GAA, 4-MU-alpha-glucoside fluorescence; Potency, µM (highest dose often 76.9 µM), inactives show top-dose activity change, negative = inhibition, hits mostly inhibitors; actives 0.005% (n = 200,000);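 also: potency is read from the fitted curve at half-maximal effect; plate controls were uninhibited enzyme wells for no effect and no-enzyme background for full effect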
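Human alpha-glucosidase, 4 nM, pre-mixed with test compounds before 400 uM 4-methylumbelliferyl substrate; 20 min room temperature at pH 5.0. Fluorescence read after pH 10 stop; AC50 values from Hill-equation fits.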
GAA spleen mod = inhibits or activates alpha-glucosidase in human spleen homogenate; human spleen homogenate, 4-MU-alpha-glucoside fluorescence; Potency, µM (top dose mostly 79.9 µM), inactives show at the highest dose activity change, negative = inhibition, hits mostly inhibitors; actives 0.006% (n = 240,000);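 also: potency is read from the fitted curve at half-maximal effect; 0% = enzyme with vehicle and -100% = no enzyme basal signal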
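AC50 values come from Hill-equation fits of concentration-response data, normalized to no-enzyme and full-activity controls. Enzyme source: 1 ug human spleen homogenate; 1 mM fluorogenic 4-MU glucoside, pH 5.0 citrate buffer, 37 C, 40 min.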
GLA inh pH 4.5 = inhibitors of human alpha-galactosidase A at pH 4.5 | activity change, negative = inhibition, % at 105 µM | purified enzyme, 4-MU-alpha-Gal fluorescence, pH 4.5 | 230,000 tested, under 10 active | P06280;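 also: 0% = full activity with enzyme and -100% = basal without enzyme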
Target sequence (P06280 whole entry, looked up): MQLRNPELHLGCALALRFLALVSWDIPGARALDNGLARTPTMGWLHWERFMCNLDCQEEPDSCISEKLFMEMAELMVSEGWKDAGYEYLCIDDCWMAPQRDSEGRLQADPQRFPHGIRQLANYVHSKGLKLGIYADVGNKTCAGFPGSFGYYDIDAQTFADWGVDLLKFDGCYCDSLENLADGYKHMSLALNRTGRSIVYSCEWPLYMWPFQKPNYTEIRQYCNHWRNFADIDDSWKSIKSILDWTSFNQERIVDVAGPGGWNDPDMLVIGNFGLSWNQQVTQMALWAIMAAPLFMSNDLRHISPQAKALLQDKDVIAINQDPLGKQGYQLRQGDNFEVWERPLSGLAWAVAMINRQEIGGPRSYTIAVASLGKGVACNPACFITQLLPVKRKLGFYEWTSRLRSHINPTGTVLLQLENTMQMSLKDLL
The depositor's hits bear a star; ? = inconclusive; . = no result given; ! = repeats disagree; [ ] = remark or other dose. Calls follow the shape of the dose curve; as a rule, active = well fitted curve in the direction sought with a large enough effect; inconclusive = small, poorly fitted or top-dose-only effect, or another doubt; inactive = no such curve, though single readings can be large; an effect the other way counts as inactive or inconclusive.

SMILES	GLA spleen mod	GAA glycogen mod	N370S GC mod	GAA inhib	GAA spleen mod	GLA inh pH 4.5
COc1ccccc1NC(=S)N(CCCN1CCOCC1)Cc1cn(C)c2ccccc12	-2%	-4%	?	-11%	-1%	7
COc1cccc(NC(=S)NNC(=O)c2c([N+](=O)[O-])c(C)nn2C)c1	-1%	25µM*	-2%	1%	-1%	2
Cc1[nH]c2ccccc2c1/C=N/Nc1nc2ccccc2[nH]1	9%	?	21%	.	2%	-4
NC(C(=O)O)c1cccc(O)c1 (centres undefined)	2%	.	5%	.	-1%	.
C=CCc1cc(/C=C/c2nc(O)c([N+](=O)[O-])c(=O)[nH]2)cc(OC)c1O	-2%	11µM*	-13%	?	-26%	-11
Cc1sc2nc(N)sc2c1C	-8%	18µM*	1%	-5%	0%	-16
CC(C)N1C(=O)CC(Nc2ccc(N3CCOCC3)cc2)C1=O (centres undefined)	1%	25µM*	.	-6%	-2%	-13
O=C(Cl)c1cccc([N+](=O)[O-])c1	5%	.	-5%	.	12%	.
COc1ccc(Nc2c(-c3ccc(C)o3)nc3cc(C)ccn23)cc1	.	5.6µM*	.	.	.	.
O=C(CCC(=O)N1CCN(c2ccc(O)cc2)CC1)c1cccs1	4%	11µM*	-6%	.	0%	8
C/C=C/c1cc(CN2CCN(c3ccccc3)CC2)c(O)c(OC)c1	3%	?	-8%	6%	1%	-11
COc1ccc(C2NC3=C(CCCC3)C(C#N)(C#N)C2(C#N)C#N)cc1 (centres undefined)	-1%	-27%	-10%	-11%	-7%	-5
O=C(CN1CCN(c2ccc(O)cc2)CC1)NC(=O)NCc1ccco1	4%	3.2µM*	-4%	5%	8%	7
Cc1cc(NC(=O)CCS(=O)(=O)c2ccc3c(c2)NC(=O)C(C)S3)ccc1Br (centres undefined)	.	.	8.9µM*	.	.	.
N#Cc1cc(-c2ccccc2)oc1/N=C/c1ccccc1O	1%	?	4%	-6%	-7%	3
Brc1ccc(C2C3=C(Nc4ncnn42)c2ccccc2OC3c2ccncc2)cc1 (centres undefined)	-3%	-25%	14µM*	0%	3%	-10
Cc1cccc(-c2nc(Nc3ccc(N4CCOCC4)cc3)c3ccccc3n2)c1	-3%	-5%	2.8µM*	-11%	-3%	-8
Oc1cccc(/C=N/N2CCN(c3ccccn3)CC2)c1	0%	?	1%	.	0%	-7
CON(C)C(=O)c1nnc2c3ccccc3n(S(=O)(=O)c3ccc(C)cc3)c2n1	3%[17.5 µM]	.	-1%[12.8 µM]	.	-9%[17.4 µM]	.
Cc1ccc(-c2nc3ccc(Br)cn3c2Nc2ccc3c(c2)OCO3)o1	.	-12%[76.3 µM]	.	.	.	.
COC(=O)c1cc(NCc2c(F)cccc2Cl)ccc1N1CCOCC1	2%	12µM*	-4%	0%	3%	2
COC(=O)C1=C(C)N(Cc2ccc(C)cc2)C(=O)/C1=C\c1ccc(O)c(OC)c1	-3%	28µM*	-27%	-9%	-5%	0
CC[C@]1(O)C[C@@H]2CN(CCc3c([nH]c4ccccc34)[C@@](C(=O)OC)(c3cc4c(cc3OC)N(C)C3[C@]45CCN4CC=C[C@](CC)(C45)[C@@H](OC(C)=O)[C@]3(O)C(=O)OC)C2)C1 (some centres undefined)	9%	.	-7%	.	7%	.
Nc1ccccc1NC(=O)c1ccc(CNC(=O)OCc2cccnc2)cc1	-4%	.	1%	.	2%	.
Cc1cc(NC(=O)CN2CCN(c3ccc(O)cc3)CC2)no1	1%	8.9µM*	6%	0%	-10%	5
SMILES	GLA spleen mod	GAA glycogen mod	N370S GC mod	GAA inhib	GAA spleen mod	GLA inh pH 4.5
CCN1CCN(C(=S)c2ccc(-c3ccccc3)cc2)CC1	2%	-14%	11µM*	1%	7%	-7
Cc1ccc(C(O)(C(=O)NNc2ccccn2)c2ccc(C)cc2)cc1	6%	5µM*	-4%	-11%	-6%	-8
Cc1ccc(N/C=C2/Sc3ccccc3NC2=O)cc1	3%	?	-3%	9%	-8%	7
CC[C@@H](c1ccccc1)n1c(=O)n2n(c1=O)[C@H]1[C@H](O)[C@H]3O[C@@H]3/C(=N/OC/C=C(\C)CCC=C(C)C)[C@@H]1CC2	-4%[17.5 µM]	.	-12%[12.8 µM]	.	2%[17.4 µM]	.
CC1(C)C(c2cccs2)=[N+]([O-])C2(CCCCC/C2=N\NC(N)=S)N1O (centres undefined)	-1%	18µM*	4%	4%	-2%	4
CCc1ccc(NC2CC(=O)N(CCc3ccc(OC)c(OC)c3)C2=O)cc1 (centres undefined)	-17%	-21%	20%	4%	-14%	-17
COc1ccc(Br)cc1CNc1ccc(N2CCOCC2)cc1	.	22µM*	-7%	.	.	.
CCN1C(=O)[C@H]2[C@H]3[C@H](O)[C@H](O)C/C(=N/O[C@@H](C)c4cn([C@H](CO)Cc5ccccc5)nn4)[C@@H]3CC[C@@H]2C1=O	-8%[17.5 µM]	.	0%[12.8 µM]	.	-5%[17.4 µM]	.
O=C(Nc1ccc(N2CCCC2)cc1)C(c1ccccc1)c1ccccc1	-6%	3%	-10%	-5%	-5%	0
NC(=O)Cc1c[nH]c2cccc(O)c12	-2%	10µM*	9%	1%	4%	7
CCOC(=O)C[C@@H](C(=O)OCC)[C@@H]1CCCCC1=O	5%[17.5 µM]	.	2%[12.8 µM]	.	-7%[17.4 µM]	.
COc1ccc(OC)c(Cc2nnc(CCC(=O)NC(C3CC3)C3CC3)o2)c1	-8%	11%	-2%	1%	-2%	2
O=c1c(-c2ccc(O)cc2)coc2cc(O)cc(O)c12	7%	-3%	16µM*!	.	-7%	-8
Cc1cc(C)cc(N(CC(=O)O)S(=O)(=O)c2c(C)[nH]c(=O)[nH]c2=O)c1	-4%	13%	-17%	2%	1%	-1
O=c1[nH]c2cc([N+](=O)[O-])c([N+](=O)[O-])cc2[nH]c1=O	11%	-6%	8.9µM*	-11%	-6%	-9
COc1ccccc1N1CCN(S(=O)(=O)c2c(C)sc3ncn(CC(=O)Nc4ccc(C)cc4Br)c(=O)c23)CC1	.	13%[76.3 µM]	.	.	.	.
C/C(CCN1CCc2nc(-c3ccccc3)c(-c3ccccc3)cc2C1)=N\O[C@@H](C)CN1CCCCc2nc(C)c(C)cc21	1%[17.5 µM]	.	-6%[12.8 µM]	.	-3%[17.4 µM]	.
Nc1ccccc1C(=O)Nc1cccc(C(=O)O)c1	2%	-7%	7%	5%	10%	-4
Cc1cc(C)c2nc(N(CCCN(C)C)C(=O)c3ccc(S(=O)(=O)N4CCCCCC4)cc3)sc2c1	.	.	16µM*	.	.	.
O=C(NNc1cccc(Cl)n1)c1c(Cl)cccc1Cl	0%	8.9µM*	7%	8%	-29%	9
Cc1ccc(C(=O)NC2(C(F)(F)F)C(=O)Nc3c2c(=O)[nH]c(=O)n3CCc2ccccc2)cc1 (centres undefined)	.	13%[76.3 µM]	.	.	.	.
COc1cccc(-n2cc(C(=O)NCc3ccccc3OC)c3ccccc3c2=O)c1	.	40µM*	.	.	.	.
COc1ccc(C(=O)c2cn(Cc3ccc(F)cc3)c3ccc(C)cc3c2=O)cc1	.	11%[76.3 µM]	.	.	.	.
CCCCCCCCCCCCCCOc1ccc(C(=O)O)o1	-6%	.	-5%	.	-2%	.
